Compounds with a hit are over-represented: about 21% of the library has one in this group of screens.
Pf growth 96h = P. falciparum growth inhibition at 96 hours | P. falciparum luciferase reporter growth, 96 h | Potency, µM (doses to about 28.7 µM), for the others: top-dose activity change, negative = inhibition, hits mostly inhibitors | actives 6.9% (n = 320,000); active = well fitted inhibition curve with a large enough effect; inconclusive = small, poorly fitted or top-dose-only effect, or another doubt; inactive = no such curve, though single readings can be large or run the other way; also: potency is read from the fitted curve at half-maximal effect; % is scaled to controls: 0 for no effect and ±100 for the full control effect
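96 h incubation, 37 C, 5% CO2, of luciferase-reporter P. falciparum-infected RBCs (2% hematocrit, 0.05% parasitemia final) with test compounds; endpoint luminescence.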
Cycloheximide cs = counter-screen for Shiga toxin inhibitors: cycloheximide protein synthesis inhibition | cell reporter, cycloheximide protein synthesis inhibition counterscreen | max response, % | actives 12% (n = 300,000) | AID 2314; in the data active = max response mostly above about 13%, no sharp cut-off; inactive = mostly below about 14%; also: read at 38.3 µM for the half of the compounds with a filed dose; 0% is about no effect
Pf growth 48h = inhibits P. falciparum growth in the first generation, 48 h | actives 5.9% (n = 310,000) | Potency, µM (highest dose often 28.7 µM), for the others: top-dose activity change, negative = inhibition, actives largely listed as inhibitors | P. falciparum luciferase growth in erythrocytes, 48 h; active = well fitted inhibition curve with a large enough effect; inconclusive = small, poorly fitted or top-dose-only effect, or another doubt; inactive = no such curve, though single readings can be large or run the other way; also: potency is read from the fitted curve at half-maximal effect; % is scaled to controls: 0 for no effect and ±100 for the full control effect
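Cell-based growth assay: transgenic P. falciparum expressing firefly luciferase, cultured in red cells within RPMI 1640 containing 0.5% w/v Albumax, 24 mM bicarbonate and gentamycin. A drop in luciferase activity indicates inhibition.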
Shiga inhibitor = blocks Shiga toxin action in Vero cells; inhibition, % at 38.7 µM; Vero cells, Shiga toxin protein synthesis inhibition reporter; actives 9.2% (n = 290,000); in the data active = inhibition mostly above about 28%, no sharp cut-off; inactive = mostly below about 43%; also: 0% is about no effect
NS1 inh = blocks influenza NS1 protein function; Potency, µM (highest dose often 46.1 µM), for inactives: at the top dose activity, positive = more growth; actives 0.4% (n = 270,000); AID 2326; also: potency is read from the fitted curve at half-maximal effect; actives are rising curves; nearly all actives have a fitted effect of over 50% in size
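In this qHTS, NS1 from influenza A is expressed in budding yeast, where it slows growth. Cells are switched from glucose to 2% galactose medium (pH 6.0, -URA), treated with compound, and growth recovery is read at OD600.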
SARS PLpro yeast = inhibitors of SARS-CoV papain-like protease in yeast; S. cerevisiae expressing SARS-CoV PLpro, growth rescue; Potency, µM (series often up to 32.9 µM), inactives show at the highest dose activity, positive = growth rescue, usual class: activators; actives 0.19% (n = 330,000); also: potency is read from the fitted curve at half-maximal effect; 0% is about no effect; nearly all actives have a fitted effect of over 55% in size
* = called active by the depositor; i = inactive; ? = inconclusive; · = no result shown; [ ] = remark or other dose. Unless noted, calls follow the shape of the full dose curve.

SMILES | Pf growth 96h | Cycloheximide cs | Pf growth 48h | Shiga inhibitor | NS1 inh | SARS PLpro yeast
N/C(=N\OC(=O)c1ccc2ccccc2c1)c1ccccc1Cl | 25% | 51* | ? | 176* | -113% | -20%
CC1CCCN(C(=O)Nc2ccc(Br)cc2Cl)C1 (stereo not drawn) | 49% | 45* | 63% | 96* | -12% | 1%
Cc1ccccc1C(=O)c1cccn1CC(=O)NCCN1CCN(c2cccc(C)c2C)CC1 | 5.9µM* | -3 | ? | 30 | -5% | -11%
O=c1[nH]c(C2CCN(S(=O)(=O)/C=C/c3ccccc3)CC2)nc2c1nnn2Cc1ccccc1 | -69% | -3 | 4.7µM* | -12 | 18% | 0%
Cc1cc(C)cc(N(CCC#N)C(=O)COC(=O)c2ccc(OCc3c(C)noc3C)cc2)c1 | 10µM* | · | ? | · | · | 0%
C(=N\Nc1nc2ccccc2[nH]1)/c1ccccc1 | -22% | 49* | ? | 76* | -2% | -1%
CC(C)CC(=O)Nc1ccc(Oc2ccc3c(c2)C(=O)NC3=O)cc1 | 13µM* | -2 | 15% | 4 | 13% | -1%
FC(F)(F)c1ccc2c(c1)N1CCCC1CN2 (stereo not drawn) | ? | -2 | ? | 5 | -2% | -1%
CCOC(=O)C1=C(O)/C(=C\c2cccs2)N=C1C | ? | -1 | -24% | -13 | 2% | -14%
CC(C)(C)CC(C)(C)c1cc(Cc2cc(C(C)(C)CC(C)(C)C)cc(-n3nc4ccccc4n3)c2O)c(O)c(-n2nc3ccccc3n2)c1 | 3% | · | -5% | · | · | ·
CCn1cc(C(=O)N[C@@H](CCSC)C(=O)NCCOC)c(=O)c2cc3c(cc21)OCO3 | 12µM* | -2 | ? | 2 | -1% | 0%
CC(C)(C)Nc1nc2cc([N+](=O)[O-])ccc2o1 | 32% | 17* | 33% | 48* | -8% | 2%
O=c1c2ccccc2[nH]c2ccc(O)cc12 | ? | 3 | -10% | 16 | 1% | -15%
CN(CC(=O)OCC(=O)NCc1ccccc1)S(=O)(=O)c1ccc(Cl)cc1 | 25% | -2 | -10% | -5 | -47% | 14%
COc1ccc(C)cc1Nc1n[n+](-c2ccccc2)c(-c2c(OC)ccc3ccccc23)s1 | ? | · | 3.7µM* | · | · | -3%
O=C(CN1C(=O)NC2(CCCC2)C1=O)OCCOc1ccc(Cl)cc1 | 37% | · | 0% | · | · | 1%
COc1cc2c(cc1OC)CN(c1ccc([N+](=O)[O-])cc1Cl)CC2 | ? | 6 | ? | 13 | -10% | -42%
CCOc1ccc(N2C(=O)C(Cl)=C(Nc3ccccc3O)C2=O)cc1 | 59% | 37* | · | 97* | -120% | -20%
COc1ccc(C(=O)CSc2nnc(CNc3ccc(C)cc3C)n2Cc2ccco2)cc1 | ? | 1 | ? | 3 | 6% | -1%
O=C(O)CCn1cc(/C=C2/NC(=S)N(c3ccccc3)C2=O)c(-c2ccccc2)n1 | 3.7µM* | -2 | -14% | -6 | 29% | 11%
Cc1ccccc1-n1nc(-c2ccc(N)cc2)cc1N | 3% | 7 | ? | 4 | -5% | ?
O=C(Nc1nn[nH]n1)c1nc(-c2ccccc2)cc(=O)[nH]1 | · | · | · | · | 0% | ·
COc1ccccc1N1CCN(C(=O)CN2C(=O)c3ccccc3S2(=O)=O)CC1 | 49% | -1 | 44% | -5 | -2% | 0%
COc1ccc(NC(=O)C(=O)NCCO)cc1Cl | 20% | 1 | 8% | 15 | 12% | -1%
Cc1ccc(CNC(=O)C2CCCN(c3nc4ccsc4c(=O)s3)C2)cc1 (stereo not drawn) | -4% | -5 | -18%[1.15 µM] | 18 | 0% | 0%
SMILES | Pf growth 96h | Cycloheximide cs | Pf growth 48h | Shiga inhibitor | NS1 inh | SARS PLpro yeast
C=CCn1c(SCC(=O)NC2CCCC2)nnc1-c1ccccn1 | 8% | -2 | -6% | -3 | 10% | -7%
O=C(Nc1ccc(C(=O)OC[C@@H]2CCCN3CCCC[C@H]23)cc1)c1cccc(Br)c1 | 2.6µM* | -3 | 1.9µM* | 2 | 1% | 13%
COc1cccc(CNc2cc(C)ccn2)c1O | ? | 39* | -22% | 51* | 11% | 3%
CCOC(=O)C1CCCN(C(=O)c2cc(CN3C(=O)c4ccccc4C3=O)ccc2OC)C1 (stereo not drawn) | 7% | · | ? | · | · | -9%
COc1ccc(OC)c(S(=O)(=O)N2CCN(C(=O)c3cc(C4CC4)nn3-c3ccccc3)CC2)c1 | 9.3µM* | · | ? | · | · | -6%
COc1cccc(NC(=O)CN(C)C(=O)/C=C/c2ccc3ccccc3n2)c1 | ? | · | 12µM* | · | · | ·
COc1ccc(/C=C/C(=O)N2CCCc3ccccc32)c(OC)c1 | ? | 14* | ? | 47 | -26% | -62%
COc1ccccc1CNc1ncc(-c2ccc(F)cc2)n1C | ? | 7.6* | ? | 19 | 11% | -3%
CC/C(=N\NC(=O)CNC(=O)/C=C/c1ccco1)c1ccccc1 | -1% | -1 | 50% | 64 | ? | 1%
Cc1cccc(NC(=O)/C=C/c2cccs2)n1 | 88% | 33* | 39% | 40* | -5% | -4%
CCCn1c(=S)[nH]c2cc(C(=O)N3CCN(C(=O)OCC)CC3)ccc2c1=O | ? | 7 | 14% | -8 | -10% | 3%
CSc1ccccc1NC(=O)Nc1cccc(Cl)c1C | 36% | 21 | 31% | 17 | · | 1%
CCOC(=O)c1c(C)nn(-c2ccc(NC(=O)c3c(C)noc3C)cc2)c1C | -6% | -4 | -6% | -10 | -2% | 0%
O=C(Cc1ccc(Br)cc1)N1CCN(c2ccc(F)cc2)CC1 | 8% | -4 | · | -8 | -108% | 0%
COC(=O)C1CCN(C(=O)c2cc3ccccc3oc2=O)CC1 | 103% | 33* | · | 48* | -4% | 3%
Cc1ccc(NC(=O)CCN2CCCCC2)cc1 | -10% | 29* | 172% | 41* | 9% | 2%
C(=N\Nc1nc(Nc2ccccc2)nc(N2CCCCC2)n1)/c1ccco1 | ? | 28* | ? | 32* | -1% | -4%
CCN(CC)CC(O)COc1ccccc1C(=O)CCc1ccccc1 (stereo not drawn) | · | -5 | 1.5µM* | -21 | -18% | 5%
O=C(COC(=O)c1ccccn1)NCCc1ccc(Cl)cc1 | · | · | · | · | · | -3%
O=C(N/N=C/c1c[nH]c2ccccc12)c1ccccc1 | 1% | 47* | 32% | 128* | -8% | -10%
COc1cccc(OCC(=O)Nc2ccccc2-c2ccccc2)c1 | 6% | -3 | ? | -14 | 0% | -3%
CCCCOC(=O)Nc1ccc(C(=O)OCCC)cc1 | 39% | 29* | 18% | 134* | -64% | -7%
CCCOC(=O)c1ccc(NC(=O)/C=C/c2cccs2)cc1 | -4% | 33* | ? | 73* | -46% | -81%
CN(C(=O)C1CCOC1)c1nnc(-c2cnccn2)s1 (stereo not drawn) | ? | 16* | · | 19 | -10% | -2%
CCN(CC)S(=O)(=O)c1ccc(Cl)c(NC(=O)COC(=O)c2nc3nc(C)cc(C)n3n2)c1 | · | · | · | · | · | 3%
O=C(c1ccccc1F)N1CCN(c2ccc([N+](=O)[O-])c(NCc3cccnc3)c2)CC1 | 10µM* | -2 | ? | -6 | -5% | 1%
